Bioassay records (PubChem BioAssay)
CYP2C9 act: activators of human CYP2C9; activation factor at 5 µM; actives 1.4% (n = 96,000); recombinant CYP2C9, luciferin-H conversion, luminescence; active compounds read high; factor 1 = untreated enzyme, 0 = blocked; AID 1024;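 active = activation factor of 2 or more for CYP2C9 at a 5 µM dose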
Target sequence (P11712 whole entry, looked up): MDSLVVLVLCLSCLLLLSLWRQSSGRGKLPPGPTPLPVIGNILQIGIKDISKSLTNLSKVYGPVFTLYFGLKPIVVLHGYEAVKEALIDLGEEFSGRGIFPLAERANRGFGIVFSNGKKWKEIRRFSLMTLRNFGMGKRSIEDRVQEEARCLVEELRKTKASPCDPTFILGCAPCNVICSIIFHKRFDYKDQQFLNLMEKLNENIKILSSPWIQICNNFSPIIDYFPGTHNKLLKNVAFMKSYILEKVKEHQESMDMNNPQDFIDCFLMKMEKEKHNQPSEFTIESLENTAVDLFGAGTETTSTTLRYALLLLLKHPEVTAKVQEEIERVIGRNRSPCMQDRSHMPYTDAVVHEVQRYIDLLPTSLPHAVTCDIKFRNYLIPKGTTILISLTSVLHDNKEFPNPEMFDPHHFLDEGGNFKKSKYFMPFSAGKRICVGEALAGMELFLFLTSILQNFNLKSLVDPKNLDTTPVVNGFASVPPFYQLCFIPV
sEH act: soluble epoxide hydrolase (human) activation. activation, % at 2 µM. P34913. purified human sEH enzymatic activity, activator screen. AID 717. actives 0.04% (n = 91,000); in the data active = activation above about 37%
CYP2C9 inh: inhibitors of human CYP2C9; P11712; CYP2C9 Supersomes, luciferin-H conversion, luminescence; inhibition, % at 5 µM; actives 20% (n = 96,000);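 active = blocking of liver enzyme CYP2C9 beyond about 50% at 5 µM, limit read from the data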
sEH inhibitor: soluble epoxide hydrolase (human) inhibition | P34913 | recombinant human sEH enzymatic activity assay | inhibition, % at 2 µM | actives 0.34% (n = 91,000) | AID 707; in the data active = inhibition above about 80%
CYP2C19 inh: inhibitors of human CYP2C19; P33261; CYP2C19 Supersomes, luciferin-H EGE luminescence, 30 min; inhibition, % at 5 µM; actives 21% (n = 96,000); AID 778;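 active = CYP2C19 inhibition above a set limit at 5 µM in the primary screen, cut at about 50% in these data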
CYP2C19 activ: cytochrome P450 2C19 (human) activation | 96,000 tested, under 10 active | recombinant CYP2C19, luciferin-H EGE luminescence; active compounds read high; 0 = fully inhibited enzyme, 1 = untreated enzyme | AID 1025 | P33261 | activation factor at 5 µM;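 active = activation factor of at least 2 at 5 µM in the primary screen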
Hits are given with their value; . = inactive; / = not tested or not shown. This is a sample that favours compounds with a hit; in the whole collection about 27% have one here.

SMILES	CYP2C9 act	sEH act	CYP2C9 inh	sEH inhibitor	CYP2C19 inh	CYP2C19 activ
O=C(O)CCCC(=O)N(Cc1ccccc1)Cc1ccccc1	.	/	.	/	.	.
Cc1cc(S(=O)(=O)NCCc2ccccc2)c(C)s1	.	/	.	/	.	.
COc1ccc(CCCc2nnc(SCC(=O)N/N=C\c3ccc(O)c(OC)c3)o2)cc1C	.	.	.	.	.	.
CCOC(=O)CNS(=O)(=O)c1cc(-c2n[nH]c(=O)c3ccccc23)ccc1C	.	.	64.8	.	50.2	.
CC(C)=C1SC(N2CCN(Cc3ccccc3)CC2)=NC1=O	.	/	.	/	57.0	.
C=CCn1c(=O)c2ccccc2n2c(SCC(=O)Nc3cc(C)on3)nnc12	.	.	50	.	.	.
O=C(NC1CCN(Cc2ccccc2)CC1)C1CCCN(S(=O)(=O)c2cccc3nonc23)C1 (stereo not drawn)	.	.	.	.	53	.
CCc1nc(N2CCOCC2)c(C#N)c2c1COC(C)(C)C2	.	.	.	.	59.7	.
O=C(COc1ccc(Cl)cc1)Nc1ccccc1N1CCOCC1	.	.	.	.	.	.
Cc1nc2c(C(=O)NCc3ccc4c(c3)OCO4)cnn2c(C)c1Cc1ccc(F)cc1Cl	.	.	85.7	.	58.8	.
O=C(CSc1ccccn1)Nc1ccc(Br)cn1	.	.	.	.	54	.
CCCCNS(=O)(=O)c1ccc(S(=O)(=O)NCc2ccncc2)cc1	/	.	/	.	/	/
CCCCCC1CCC(C(=O)NNC(=S)NCC)CC1 (stereo not drawn)	.	.	.	.	.	.
COc1ccc(CNc2ccc3c(c2)nc(C)n3C)cc1	.	.	.	.	57.9	.
O=C(NCc1ccc2c(c1)OCO2)c1c(O)c2cccc3c2n(c1=O)CCC3	.	/	72	/	.	.
O=C(CSc1nnc(COc2ccc(Cl)cc2)o1)N1c2ccccc2CCc2ccccc21	.	.	74	.	.	.
CNC(=S)N1N=C(c2ccc(Br)cc2)CC1c1ccc(Br)cc1 (stereo not drawn)	.	.	95	.	98	.
O=C(O)CSCC(=O)Nc1ccc(S(=O)(=O)N2CCCCC2)cc1	.	/	.	/	.	.
CCOc1ccc(S(=O)(=O)NCc2cccs2)cc1	.	.	.	.	.	.
O=C(c1ccco1)N1CCN(C(=O)C(Cc2ccccc2)NS(=O)(=O)c2cccs2)CC1 (stereo not drawn)	.	.	.	.	.	.
CCOC(=O)C1CCN(C(=O)CNS(=O)(=O)c2cccs2)CC1	.	/	.	/	.	.
O=C(CCC(=O)N(CC(=O)NC1CCCC1)Cc1ccc2c(c1)OCO2)Nc1ccccn1	.	.	89	.	.	.
CCn1c(SCc2nc3ccccc3s2)nnc1-c1cccs1	.	.	54	.	98	.
N#Cc1c(SCC(=O)O)nc(N2CCCCC2)c2c1CCCC2	.	.	.	.	.	.
CN(CC(=O)Nc1nccs1)S(=O)(=O)c1ccc(F)cc1	.	.	.	.	67.2	.
SMILES	CYP2C9 act	sEH act	CYP2C9 inh	sEH inhibitor	CYP2C19 inh	CYP2C19 activ
Cc1nnc(NC(=O)c2ccc(S(=O)(=O)N3CCCCCC3)cc2)o1	.	.	.	.	.	.
Cc1ccc(C)c(S(=O)(=O)NCc2ccncc2)c1	.	.	.	.	83.0	.
CCOC(=O)C1CCN(C(=O)CCNC(=O)c2cc(OC)c(OC)c(OC)c2)CC1	.	.	.	.	.	.
COc1cc(C(=O)N2CCN(c3cc(Cl)ccc3Cl)CC2)cc(OC)c1OC	.	.	62	.	.	.
COc1ccccc1C(=O)NC(=Nc1nc2ccccc2o1)NC(=O)c1ccccc1OC	.	.	73	.	65	.
CCOC(=O)N1CCN(c2cc(=O)n(-c3ccc(Br)cc3)c(=O)[nH]2)CC1	.	.	.	.	.	.
O=C1Nc2cc3c(cc2Sc2ccccc21)OCCO3	.	.	.	.	.	.
Cc1ccc(CSc2nnc([C@@H]3CCCN3)o2)cc1	.	.	.	.	50	.
CCCOC(=O)c1ccc(Oc2cn[nH]c2-c2ccc(OC)cc2O)cc1	.	.	99	.	97	.
Cc1ccc(/C=C/C(=O)Nc2ccc([N+](=O)[O-])cc2)o1	.	.	.	.	.	.
O=c1[nH]c2c(n(C3CCCCC3)c1=O)CCC2	.	.	.	.	.	.
O=C1CC(c2ccco2)CC2=C1C=Nc1ccccc1N2 (stereo not drawn)	.	.	76	.	63	.
COc1cc(C2Nc3ccc4ncccc4c3C3=C2C(=O)CCC3)cc(OC)c1O (stereo not drawn)	.	.	82.9	.	.	.
O=C(CCCCCn1c(=S)[nH]c2cc3c(cc2c1=O)OCO3)N1CCN(Cc2ccccc2)CC1	.	.	69.6	.	.	.
CCc1ccc(NC(=O)CSc2nnc(Cc3cccn3C)n2-c2ccc(F)cc2)cc1	.	/	76	/	.	.
COC(=O)c1cc(Br)c(=O)n(CCc2ccc(O)cc2)c1	.	.	.	.	52	.
COc1ccccc1OCCC(=O)OCCN1C(=O)c2ccccc2C1=O	.	.	.	.	56.1	.
COc1ccc([N+](=O)[O-])cc1NC(=O)CC(C)c1ccccc1 (stereo not drawn)	.	.	.	.	72.1	.
CNC(=O)CN(c1cc(C)ccc1OC)S(=O)(=O)c1ccc(C)cc1	.	.	.	.	.	.
CCOc1ccc(S(=O)(=O)Nc2cc(Sc3ncn[nH]3)c3oc(=O)sc3c2)cc1	.	.	67	.	69	.
COc1ccc(Cl)cc1NC(=O)N(C)Cc1c(C)nn(C)c1C	2.4	.	.	.	86	.
Cc1cnc(C(=O)OCC(=O)Nc2cccc(Cl)c2)cn1	.	.	.	.	.	.
COC(=O)c1cc(NC(=O)CN2CCOCC2)cc(C(=O)OC)c1	.	/	.	/	.	.
CC(C)C(=O)Nc1cccc(NC(=O)CCN2C(=O)c3ccccc3S2(=O)=O)c1	.	.	97	.	87	.
CNc1cc(C(F)(F)F)nc(-c2ccccn2)n1	.	.	.	.	.	.
CC1CCN(CCC(=O)Nc2ccc3c(c2)CCC3)CC1	/	.	/	.	/	/
CCC(C)N=CC1=C(O)CC(c2ccccc2)CC1=O (stereo not drawn)	.	.	.	.	52	.
O=C(c1ccco1)[C@@H]1[C@@H]2C(=O)N(c3ccccc3)C(=O)[C@@H]2C2c3ccccc3C=CN21 (stereo partly drawn)	.	.	.	.	.	.
Cc1ccnc(SCCn2c(N3CCC(C)CC3)nc3c2c(=O)n(C)c(=O)n3C)n1	/	.	/	.	/	/
Cn1c(SCc2cccnc2)nc2cccnc21	.	.	.	.	.	.
